Assay results reported in PubChem BioAssay (Tox21).
Results filed as inconclusive are left out. A number with no mark means an inactive call. Calls of active or inactive are those of the source. Calls come from the whole dose curve.
% is set by controls: 0 for no effect and ±100 for the full control effect.

Test: qHTS assay for small molecules that induce genotoxicity in human embryonic kidney cells expressing luciferase-tagged ATAD5 - cell viability (AID 651634); note: nearly all actives have a fitted effect of over 25% in size
Details: HEK293T ATAD5-luc cells viability, CellTiter-Fluor, 15.5 h; series mostly up to 83.3 µM; activity, negative = cytotoxicity: at the top concentration
Text: National Center for Advancing Translational Sciences [NCATS]
NIH Chemical Genomics Center [NCGC]
U.S. Environmental Protection Agency [EPA]
National Institutes of Environmental Health Sciences [NIEHS]
National Toxicology Program [NTP]
U.S. Food and Drug Administration [FDA]
Enhanced Level of Genome Instability Gene 1 (ELG1; human ATAD5) protein levels increase in response to various types of DNA damage. Using a luciferase reporter-gene tagged with ElG1, a cell-based assay [developed by Kyungjae Myung, NHGRI, NIH] was used to measure the induction of ATAD5 in human embryonic kidney cells (HEK293T). So, increase in luciferase activity can be used to identify the compounds that cause genetic stress. In addition to genotoxicity, these cells were also used to test for cytotoxicity by measuring the protease activity within live cells.
Tox21 Assay Protocol Summary:
For cytotoxicity screening, 2,000 cells in 5 uL/well were dispensed into white, solid-bottom 1536-well plates using a Multidrop Combi (Thermo Scientific) dispenser. Following transfer of 23 nL compound or DMSO vehicle by a pin tool, the plates were incubated 15.5 hr at 37C and 5% CO2. 1 ul CellTiter-Fluor reagent (Promega, Madison, WI) was then added to each plate and following 30 min incubation at 37C, fluorescence intensity was quantified on a ViewLux CCD-based plate reader.
For `Nc1cnn([C@@H]2O[C@H](CO)[C@@H](O)[C@H]2O)c(=O)n1`, the “activity, negative = cytotoxicity” value was 3.03%.
In the case of `Cc1cccc(OCCOc2cccc(C)c2)c1`, the “activity, negative = cytotoxicity” value is reported as 18.2% [at 95.3 µM].
In the case of `NC(=S)N/N=C/c1cccnc1`, the “activity, negative = cytotoxicity” value is reported as 4.62%.
For `c1ccc(CNCc2ccccc2)cc1`, the “activity, negative = cytotoxicity” value was -11%.
In the case of `Cc1cc(CC(=O)O)c(C)n1-c1ccc(Cl)cc1`, the “activity, negative = cytotoxicity” value is reported as -1.89%.
For `CCCCC(CC)COCCCN` (stereo not given), the “activity, negative = cytotoxicity” value was 5.89%.
With `CCC(=O)OC(C)(C)C1CC=C(C)CC1` (stereo not given) the “activity, negative = cytotoxicity” value was -4.01%.
In the case of `SC1CCCC1`, the “activity, negative = cytotoxicity” value is reported as -3.07%.
For `Oc1ccc(C(O)CNCCCCCCNCC(O)c2ccc(O)c(O)c2)cc1O` (stereo not given), the “activity, negative = cytotoxicity” value was -14.1%.
With `N=C(N=C(N)N)N1CCOCC1` the “activity, negative = cytotoxicity” value was 10.8% [at 39.1 µM].
For `Nc1ccc(C(=O)Nc2ccccc2N)cc1`, the “activity, negative = cytotoxicity” value was -17.1%.
With `Cc1occc1S` the “activity, negative = cytotoxicity” value was -4.49%.
For `NCCCN(CCO)CCO`, the “activity, negative = cytotoxicity” value was 6.28%.
In the case of `CC(=O)/C(C)=C/C1C(C)=CCCC1(C)C` (stereo not given), the “activity, negative = cytotoxicity” value is reported as 20.3%.
In the case of `O=C(O)Cn1c(C(=O)Nc2nc(-c3ccccc3Cl)cs2)cc2ccccc21`, the “activity, negative = cytotoxicity” value is reported as 2.62%.
With `Cc1ccc(C(=O)C(C)CN2CCCCC2)cc1` (stereo not given) the Potency was “inactive”.
With `O=C(CC(=O)c1ccccc1)c1ccccc1` the “activity, negative = cytotoxicity” value was 5.58% [at 95.3 µM].
With `CN1CCC[C@@H]1c1cccnc1` the “activity, negative = cytotoxicity” value was 17.1%.
For `COc1cc(C(C)(C)C)c(O)c(C(C)(C)C)c1`, the “activity, negative = cytotoxicity” value was 16.7%.
With `O=C(NN1CCCC1)NS(=O)(=O)c1ccc(Cl)cc1` the “activity, negative = cytotoxicity” value was 3.99%.
In the case of `NC(N)=N/N=C/c1c(Cl)cccc1Cl`, the “activity, negative = cytotoxicity” value is reported as 19.6%.
With `c1ccc(-c2nc[nH]c2-c2ccccc2)cc1` the “activity, negative = cytotoxicity” value was 10.3%.
For `Cl/C(=C\n1cncn1)c1ccc(Cl)cc1Cl`, the “activity, negative = cytotoxicity” value was 9.29%.
For `CC(C)c1cccc(C(C)C)c1NC(=O)NS(=O)(=O)c1cc(C(C)(C)O)co1`, the “activity, negative = cytotoxicity” value was 32%.
In the case of `N#CCc1cccc(C(F)(F)F)c1`, the “activity, negative = cytotoxicity” value is reported as 13.3%.
For `CC(C(=O)O)c1ccc(-c2ccccc2)c(F)c1` (stereo not given), the Potency was “inactive”.
With `NCCCOCCOCCOCCCN` the “activity, negative = cytotoxicity” value was -7.47%.
For `O=C(c1ccccc1)c1ccc2n1CCC2C(=O)O` (stereo not given), the Potency was “inactive”.
For `NC1CCN(c2nc3c(cc2F)c(=O)c(C(=O)O)cn3-c2ccc(F)cc2F)C1` (stereo not given), the “activity, negative = cytotoxicity” value was 13.1%.
For `O=C(O)Cc1sc(-c2ccccc2)nc1-c1ccc(Cl)cc1`, the Potency was “inactive”.
With `Cc1nc2ccccc2n1Cc1ccc(Cl)cc1` the “activity, negative = cytotoxicity” value was -8.06%.
In the case of `O=C(Nc1ccccc1)OCC(CN1CCCCC1)OC(=O)Nc1ccccc1` (stereo not given), the “activity, negative = cytotoxicity” value is reported as -7.58% [at 39.1 µM].
In the case of `CC1(C)[C@H]2CC[C@]1(C)[C@H](O)C2`, the Potency is reported as “inactive”.
For `CCCCCCCCCCCCCCCBr`, the “activity, negative = cytotoxicity” value was 17%.
With `C=CC(=O)OCCOC(=O)CCC(=O)O` the “activity, negative = cytotoxicity” value was -6.3%.
For `CCCCCOC(=O)COc1cc(N2C(=O)C3=C(CCCC3)C2=O)c(F)cc1Cl`, the “activity, negative = cytotoxicity” value was 8.22%.
For `C=CC(C)(CCC=C(C)C)OC(=O)c1ccccc1` (stereo not given), the “activity, negative = cytotoxicity” value was 12%.
With `N#CCCNCCC#N` the “activity, negative = cytotoxicity” value was 19.5% [at 95.3 µM].
In the case of `COC(=O)CSc1cc(N=c2sc(=O)n3n2CCCC3)c(F)cc1Cl`, the “activity, negative = cytotoxicity” value is reported as 12.1%.
With `CCCCOC(O)CC` (stereo not given) the “activity, negative = cytotoxicity” value was -3.26%.
